# Laboratory results reported in publication PMC7826789 (International Journal of Molecular Sciences, 2021).
smiles,measurement,setting,value
COc1cc(Nc2cnc(C#N)c(O[C@H](C)CN(C)C)n2)ncc1-c1cnn(C)c1 [CCT244747],Kinases covered,RPS6KA3,RPS6KA3
CCn1c(-c2nonc2N)nc2cncc(C(=O)N3CC[C@H](N)C3)c21.Cl [SB-772077-B],Kinases covered,RPS6KA5,RPS6KA5
same,Kinases covered,RSK1,RSK1
CCCNC(=O)c1ccc(Nc2ncc(C(F)(F)F)c(Nc3ccccc3C(C)=O)n2)c(Br)c1 [BI00801818],Kinases covered,RSK1,RSK1
same,Kinases covered,RSK2,RSK2
COc1ccc2[nH]c3c4[nH]c5ccc(OC)cc5c4c4c(c3c2c1)C(=O)NC4=O [GW296115X],Kinases covered,RSK3,RSK3
CC(C)N1CC(=O)N(C)c2cnc(Nc3cccc(S(=O)(=O)CCN4CCOCC4)c3)nc21 [BI00009348],Kinases covered,RSK4,RSK4
CCn1c(-c2nonc2N)nc2cncc(CNC3CCNCC3)c21 [SB-747651A],Kinases covered,RSK,RSK
CCn1cc(-c2ccnc3[nH]c(-c4cccc(CN(C)C)c4)cc23)c(-c2ccc(NC(=O)N(C)C)cc2)n1 [GSK1070916],Kinases covered,SIK,SIK
COc1cc2c(cc1OC)C(=C(Nc1ccccc1)c1cccc(CN)c1)C(=O)N2 [BIBF0846CL],Kinases covered,SNARK,SNARK
